{
  "source": "PubChem BioAssay (NCATS)",
  "note": "Results filed as inconclusive are left out. A call without a number means that no potency is given here. Calls of active or inactive are those of the source. The call rests on the fitted dose curve; in most records, active means well fitted inhibition curve with a large enough effect; inconclusive means small, poorly fitted or top-dose-only effect; inactive means flat fitted curve, though single readings scatter.",
  "data": [
    {"target": "Calcium and integrin-binding protein 1 (Homo sapiens) (UniProt Q99828)", "sequence (Q99828 whole entry, looked up)": "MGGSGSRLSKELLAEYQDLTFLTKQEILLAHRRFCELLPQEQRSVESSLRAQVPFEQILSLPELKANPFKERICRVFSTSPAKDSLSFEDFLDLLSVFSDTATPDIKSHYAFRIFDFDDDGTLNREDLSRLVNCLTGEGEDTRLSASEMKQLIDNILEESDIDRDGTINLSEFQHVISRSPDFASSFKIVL", "experiment": "Primary qHTS for Identification of Calcium Integrin Binding Protein 1 (CIB1) Competitor (AID 1508620);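 further: GST tagged CIB1 binding a fluorescein labelled alphaIIb integrin peptide tracer; top concentration of the series differs between compounds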", "settings": "CIB1-GST / FITC-alphaIIb peptide fluorescence polarization; series mostly up to 114 µM", "procedure,_shortened": "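CIB1-GST (1 uM final) and compound incubated 15 min at room temperature before adding FITC-alphaIIb peptide tracer (100 nM final). Competition for binding read by fluorescence polarization (ex 480, em 540) after another 15 min at room temperature.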", "values": [
      {"smiles": "Cc1cc(NC(=O)Nc2nnc(C3CCCCC3)s2)ccc1Br", "Potency": "inactive"},
      {"smiles": "COc1ccc(C2Nc3ccccc3C(=O)N2CCc2ccc(Cl)cc2Cl)cc1COc1ccc(NC(C)=O)cc1", "note": "(centres undefined)", "Potency": "inactive"},
      {"smiles": "CC(=O)c1ccc(N2CCN(S(=O)(=O)c3ccc4c(c3)CC(=O)N4)CC2)cc1", "Potency": "inactive"},
      {"smiles": "COc1cc(OC)cc(-c2nnc3n2N=C(c2ccc(OC)c(OC)c2)CS3)c1", "Potency": "inactive"},
      {"smiles": "O=C(Nc1ncc(Cc2cccc(C(F)(F)F)c2)s1)c1ccc(-c2cccc([N+](=O)[O-])c2)o1", "Potency": "inactive"},
      {"smiles": "COc1ccc(C2Nc3cccc(OC)c3C(=O)N2Cc2ccco2)cc1COc1c(C)cc(NC(C)=O)cc1C", "note": "(centres undefined)", "Potency": "inactive"},
      {"smiles": "O=C1CCc2cc(S(=O)(=O)Nc3ccc4c(c3)CCC4)ccc2N1", "Potency": "inactive"},
      {"smiles": "Cc1cnc(-c2ccccc2C(C)O)nc1NCC1CCN(c2cccnc2)CC1", "note": "(centres undefined)", "Potency": "inactive"},
      {"smiles": "O=C1CCc2cc(S(=O)(=O)Nc3ccncc3)ccc2N1", "Potency": "inactive"},
      {"smiles": "CCCC(C)NC(=O)Cn1nc(-c2ccc(C)cc2)ccc1=O", "note": "(centres undefined)", "Potency": "inactive"},
      {"smiles": "O=S(=O)(c1ccc(C(F)(F)F)cc1)N1CCN(S(=O)(=O)c2ccc3c(c2)OCCO3)CC1", "Potency": "inactive"},
      {"smiles": "COc1ccc(C2Nc3ccccc3C(=O)N2Cc2ccccc2)cc1COc1c(C)cccc1C", "note": "(centres undefined)", "Potency": "inactive"},
      {"smiles": "NC(=O)c1c(-c2ccccc2)no[n+]1[O-]", "Potency": "inactive"},
      {"smiles": "Cc1ccc(CN(C)c2ncnc3ccc(-c4ccc(CO)o4)cc23)o1", "Potency": "inactive"},
      {"smiles": "N#Cc1c(-c2ccc(Cl)c([N+](=O)[O-])c2)no[n+]1[O-]", "Potency": "inactive"},
      {"smiles": "COc1ccc(C(=O)c2ccc(-c3no[n+]([O-])c3C#N)cc2)cc1", "Potency": "inactive"},
      {"smiles": "C=CCNc1nnc(-c2cccc3ccccc23)o1", "Potency": "inactive"},
      {"smiles": "CC(=O)Nc1sc2c(c1-c1ccc3scnc3c1)CCNC2", "Potency": "inactive"},
      {"smiles": "S=P(c1ccccc1)(c1ccccc1)c1c[n+](C/C=C/c2ccccc2)c2ccccn12", "Potency": "inactive"},
      {"smiles": "NC(=O)C1CCN(c2ncc(-c3ccc4c(c3)OCCO4)s2)CC1", "Potency": "inactive"},
      {"smiles": "Cc1cnc(-c2ccccc2C(C)C)nc1NCc1ccc(C(N)=O)cc1", "Potency": "inactive"},
      {"smiles": "CC(=O)c1ccccc1-c1ncc(C)c(NCc2ccc(-c3cccnc3)cc2)n1", "Potency": "inactive"},
      {"smiles": "CC(=O)N1CCN(c2nc(-c3ccc(Br)cc3)cs2)CC1", "Potency": "inactive"},
      {"smiles": "COc1ccc(C2=Nn3c(nnc3-c3cccc(OC)c3OC)SC2)cc1", "Potency": "inactive"}
    ]}
  ]
}
